A selection: hits, their analogues and other compounds. The true share with any hit is near 4%.
FLuc inh: qHTS Assay for Inhibitors of Firefly Luciferase. purified firefly luciferase, luminescence, 8 min. 72,000 compounds, 2.2% hits. Luciferin 4-monooxygenase (Photinus pyralis), P08659. Potency, µM (highest dose often 57.1 µM), usual class: inhibitors; further: nearly all actives have a fitted effect of over 40% in size
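qHTS concentration-response profiling: light output of P. pyralis luciferase with luciferin and 10 uM ATP, imidazole buffer pH 7.2. Read by luminescence after 8-min room-temperature incubation.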
Bst PK mod: Pyruvate Kinase. purified pyruvate kinase, luminescence ATP production; ribose 5-phosphate activator present at AC10. Potency, µM. 51,000 compounds, 1.2% hits. AID 361, 2006; in the data active means potency below about 11 µM; inconclusive means mostly about 12 µM to 25 µM;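 the screen sought inhibitors and activators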
Tau fil binding: qHTS Assay for Tau Filament Binding | 71,000 compounds, 2% hits | Potency, µM (series often up to 57.1 µM) | Microtubule-associated protein tau (Homo sapiens), P10636 | recombinant tau filaments, thioflavin S fluorescence, 15 h; filaments grown with octadecylsulfate alongside compound;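 further: actives lower thioflavin S fluorescence by blocking filaments or displacing dye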
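Tau 2 uM in ThS buffer dispensed; compound added; 60 uM ODS added (finals 1 uM tau, 30 uM ODS); 15 h 37 C; fluor ex450/em510.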
Casp1 inh: qHTS Assay for Allosteric/Competitive Inhibitors of Caspase-1; P29466; Caspase-1 enzyme, Ac-WEHD-AFC fluorogenic rate; Potency, µM (top dose mostly 57.5 µM), most hits filed as inhibitors; 75,000 compounds, 0.03% hits
Casp7 inh: qHTS Assay for Allosteric/Competitive Inhibitors of Caspase-7. Potency, µM (highest dose often 57.5 µM), most hits filed as inhibitors. 75,000 compounds, 0.02% hits. recombinant caspase-7, Ac-DEVD-AFC fluorescence rate. AID 889, 2007. P55210; active means well fitted inhibition curve with a large enough effect in the main read-out, with a control signal flat, not every such curve was filed as active; inconclusive means small, poorly fitted or top-dose-only effect, or a change in a side signal
Hits are given with their value; . = inactive; ? = inconclusive; / = no result shown; [ ] = another dose, or the depositor's remark. Unless noted, the call rests on the fitted dose curve; in most records, active means well fitted curve in the direction sought with a large enough effect; inconclusive means small, poorly fitted or top-dose-only effect, or another doubt; inactive means no such curve, though single readings can be large; an effect the other way counts as inactive or inconclusive.

SMILES | FLuc inh | Bst PK mod | Tau fil binding | Casp1 inh | Casp7 inh
COc1ccc(C(C(O)C(=O)c2c[nH]c3ccccc23)N2CCN(c3ccc(OC)cc3)CC2)cc1 (centres undefined) | . | . | 12.6µM | . | .
O=C(NCc1ccc(F)cc1)c1cc2ccccn2n1 | . | / | . | . | .
O=C(/C=C\c1ccc(O)cc1)c1ccc(O)cc1O | 25.1µM | / | . | . | .
CCOc1ccc2nc(N3CCOCC3)nc(C)c2c1 | 15.8µM | . | . | / | ?
CCCOC(=O)CSc1nnc(-c2ccc(Cl)cc2Cl)o1 | . | . | . | . | .
C[N+](C)(C)CC(=O)N/N=C\c1ccncc1 | .[11.4 µM] | / | .[11.4 µM] | .[11.5 µM] | .[11.5 µM]
COc1cc2c(cc1OC)CN(C(=O)CC1CC3CCC1C3)CC2 (centres undefined) | 12.6µM | . | . | . | .
CCCCCCN(C(=O)CCCCCN1C(=O)NC(C2CCCCC2)C(C(=O)OCc2ccccc2)=C1C)C(C(=O)NCCCC)c1ccc(OCC(=O)OC)c(C(=O)OC)c1 (centres undefined) | / | / | . | . | .
COC(=O)c1ccc(C(NC(=O)OCc2ccccc2)/C(=C/[C@@H](C)C(=O)NCc2ccc(-c3ccccc3)cc2)c2cccnc2)cc1 (some centres undefined) | / | / | . | . | .
O=C(CSc1nnnn1Cc1ccccc1)Nc1ccc2c(c1)OCCO2 | . | . | . | . | .
CC(C)(C)C(=O)/C=C(N)/C=C/c1ccccc1 | . | / | 25.1µM | . | .
CCCn1cnc2c(SCC(=O)O)nc(N)nc21 | .[11.4 µM] | / | .[11.4 µM] | .[11.5 µM] | .[11.5 µM]
O=C(NCc1ccco1)c1cnn2c(C(F)(F)F)cc(-c3ccccc3)nc12 | . | / | . | / | ?
O=C(Nc1ccc2c(c1)OCO2)c1cc(C2CC2)on1 | 7.94µM | / | . | . | .
CCC1=C(C[C@H]2NCCc3ccccc32)C[C@@H]2c3cc(OC)c(OC)cc3CCN2C1 | .[11.4 µM] | / | .[11.4 µM] | .[11.5 µM] | .[11.5 µM]
CNc1nc(-c2ccc(N(C)C)cc2)nc2ccccc12 | .[2.29 µM] | / | . | . | .
CC(=O)c1cccc(NS(=O)(=O)c2cccc(C(=O)O)c2)c1 | / | / | / | . | .
O=C(/C=C/c1ccc(O)cc1)c1ccccc1O | / | / | / | . | .
CC(=O)c1sc(NC(=O)c2ccccc2F)nc1C | 15.8µM | / | . | . | .
CCOc1ccc2nc(N3CCCC(C(=O)NCCCN4CCOCC4)C3)sc2c1 (centres undefined) | 25.1µM | / | . | . | .
O=C(Oc1ccc2c(c1)OCO2)c1ccc(F)cc1Cl | 12.6µM | / | . | . | /
Fc1cccc(Cl)c1/C=N\N=C1c2ccccc2-c2ccccc21 | .[11.4 µM] | / | 3.98µM | .[11.5 µM] | .[11.5 µM]
CCN(CC)c1ccc(-c2nn3c(-c4cccnc4)nnc3s2)cc1 | . | 5.23 | / | / | /
NC(=O)NC(N)=O | / | / | . | . | .
CC(C)C[C@@H](CC(=O)N[C@H](CC(=O)N[C@@H]1CCNC[C@H]1C(=O)N[C@H](CC(=O)N[C@@H](CCC(=O)O)CC(=O)O)Cc1ccccc1)C(C)C)NC(=O)[C@@H]1CNCC[C@H]1N | / | / | . | / | /
SMILES | FLuc inh | Bst PK mod | Tau fil binding | Casp1 inh | Casp7 inh
CC(C)N1C(=O)CCC1C(=O)N1CCC(Cc2ccccc2)CC1 (centres undefined) | . | / | . | . | .
Nc1c(C(=O)NCc2ccco2)sc2nc3c(cc12)C(=O)CCC3 | . | . | 20µM | . | .
O=C(COC(=O)c1cc(-c2ccco2)nc2ccccc12)NCc1ccc2c(c1)OCO2 | . | . | 12.6µM | ? | ?
COc1ccc(-c2csc(C3=C(O)CN(Cc4ccc(S(N)(=O)=O)cc4)C3=N)n2)cc1OC | . | . | . | . | .
CC(=O)Oc1cc(-c2coc3cc(OC(C)=O)c(OC(C)=O)c(OC(C)=O)c3c2=O)cc(OC(C)=O)c1OC(C)=O | / | / | / | . | .
O=c1cnc2cnc(Oc3ccccc3)nc2n1C1CC1 | .[11.4 µM] | / | . | . | .
O=C(COC(=O)c1ccco1)Nc1ccc2c(c1)OCO2 | . | / | . | . | .
COc1ccc(-n2nc3ccccc3n2)cc1 | . | / | . | . | .
COC(c1ccccc1Br)C(C)/C=C/CCO (centres undefined) | / | / | / | .[11.5 µM] | .[11.5 µM]
COCCNC(=O)C1(CC(C)C)C=CCN1C(=O)OC (centres undefined) | / | / | . | . | .
O=C(O)[C@@H]1[C@@H](C(=O)NCc2ccncc2)[C@@H]2C=C[C@@H]1O2 | .[11.4 µM] | / | .[11.4 µM] | .[11.5 µM] | .[11.5 µM]
Nc1ccc2c(c1)C(=O)c1ccccc1C2=O | / | / | 1.58µM | . | .
N#CC(=C1CCCC1)c1nc(-c2ccccc2O)cs1 | 12.6µM | 7.68 | 12.6µM | . | .
Cc1ccc2nc3c(cc(C(=O)NCc4ccccc4)c(=N)n3CCCn3ccnc3)c(=O)n2c1 | . | . | 0.501µM | / | ?
COc1ccc(-c2csc3c2[N+]2=CCC=C2C3=O)cc1 | .[11.4 µM] | / | 3.16µM | .[11.5 µM] | .[11.5 µM]
CCCC(=O)Nc1sc2c(c1C#N)CCCC2 | . | . | / | / | /
CC(C)Cn1c(N)c(C(=O)COC(=O)c2cc(-c3ccco3)nc3ccccc23)c(=O)n(C)c1=O | . | . | 12.6µM | . | .
c1ccc(CSc2nnnn2-c2cccc3ccccc23)nc1 | . | 7.36 | . | . | .
N#Cc1c(/N=C/c2cccs2)sc2c1CCC2 | 10µM | ? | 15.8µM | . | .
COCCN(CCOC)S(=O)(=O)c1ccc(C(=O)Nc2nc(C)c(C(C)=O)s2)cc1 | . | . | . | . | .
CCOC(=O)CS(=O)(=O)c1nc(-c2ccc(F)cc2)cc(C(F)(F)F)n1 | . | 5.46 | . | . | .
O=C(CSc1nnc(CNC(=O)c2cccs2)o1)c1ccc(Cl)cc1 | . | . | . | . | .
COc1cccc2cc3c(=O)n(-c4ccccc4)nc-3oc12 | . | / | 15.8µM | . | .
Cn1cnnc1SCC(=O)N1c2ccccc2-c2c(ssc2=S)C1(C)C | . | . | ? | . | .
CCOc1ccc(Nc2nc(NCCN3CCOCC3)nc(OC)n2)cc1 | . | 6.31 | . | . | .
SMILES | FLuc inh | Bst PK mod | Tau fil binding | Casp1 inh | Casp7 inh
Cc1ccc2nc(-c3ccc4c(c3)OCCO4)cc(C(=O)O)c2c1 | 12.6µM | ? | . | . | .
CN(C)S(=O)(=O)c1ccc(NS(=O)(=O)/C=C/c2ccccc2)cc1 | . | . | . | . | .
CC1=NN(C(=O)c2ccncc2)C(=O)[C@@H]1N=Nc1ccc2ccccc2c1 | .[11.4 µM] | / | 1.58µM | .[11.5 µM] | .[11.5 µM]
c1ccc(-c2noc(-c3ccc4ccccc4c3)n2)nc1 | 0.199µM | 0.156 | . | . | .
Clc1ccc(-c2nnc(N3CCCC3)nn2)cc1 | . | / | 12.6µM | . | .
COc1ccccc1-c1nc(-c2cccc(C)c2)no1 | 12.6µM | 9.44 | . | . | .
COc1ccc2cc3c(N)c(C(=O)NCc4ccco4)sc3nc2c1 | . | . | . | / | .
Cc1ccc(NC2=Nc3ccccc3CS2)cc1 | 3.98µM | 4.1 | . | . | .
NC(=O)c1cnn2c(C(F)(F)F)cc(-c3ccc(F)cc3)nc12 | . | 2.68 | ? | . | .
O=C(CCN1CCCCC1)c1csc2ccccc12 | .[11.4 µM] | / | .[11.4 µM] | .[11.5 µM] | .[11.5 µM]
Clc1cccc(Cl)c1COc1ccccn1 | . | 9.84 | . | . | .
O=C(c1ccncc1)N1CCC2(CC1)CN(c1ncccn1)C2 | .[11.4 µM] | / | . | . | .
CC(=O)N1CCC2(CC1)CCN(c1ccccc1)CC2 | .[11.4 µM] | / | . | . | .
CN(C)CC(C)(C)CNC(=O)c1ccc(-n2c(=O)c(=O)[nH]c3ccccc32)cc1 | / | / | / | . | .
CCc1cccc(CC)c1N(COC)C(=O)Cn1nnc2ccccc21 | . | 6.7 | / | / | /
